Assay in all cases: PBM binding z-score (relative to random genomic background probes); higher = stronger binding; sequences stand for … in GC…GCGATTGACAGCGTAGAATGAAGG
The test system of assay [1] is FXR:RXRa (NR concentration 270 nM, RXRa partner concentration 90 nM). Summed up: (§1)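 The probes on custom Agilent 4×180K protein-binding microarrays were double-stranded, with 34-nt variable regions bearing direct-repeat seeds, single-nucleotide variants, half-site ablations and random human genomic background sequences. Incubation lasted 1 h with ligand-free nuclear receptor dimers in PBS pH 7.4, 2% milk, 0.02% Triton X-100, 1 mM DTT, 0.2 mg/mL BSA and 0.4 mg/ml salmon testes DNA. Antibodies against each partner (one per run) detected bound dimers, and fluorescence scans were regression-normalized. Binding z-scores take the random background probes as reference.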

Assay [2] concerns LXRa:RXRa (NR concentration 270 nM, RXRa partner concentration 90 nM). In outline: as §1
For assay [3], the system named is LXRa homodimer (NR concentration 270 nM). Summed up: as §1
Assay [4] has as its system LXRb:RXRa (NR concentration 270 nM, RXRa partner concentration 90 nM). In outline: as §1
Assay [5] concerns LXRb homodimer (NR concentration 270 nM). Summed up:
as §1

The test system of assay [6] is PPARa:RXRa (NR concentration 270 nM, RXRa partner concentration 90 nM). In outline:
as §1

Assay [7] relates to PPARg:RXRa (NR concentration 180 nM, RXRa partner concentration 90 nM). Summed up: as §1
Assay [8] deals with PPARg:RXRa 270nM:90nM, anti-RXR (NR concentration 270 nM, RXRa partner concentration 90 nM). In outline:
as §1

The test system of assay [9] is PPARg:RXRa 30nM:10nM, anti-RXR (NR concentration 30 nM, RXRa partner concentration 10 nM). Summed up:
as §1

The subject of assay [10] is PPARg:RXRa 90nM:30nM, anti-RXR (NR concentration 90 nM, RXRa partner concentration 30 nM). In outline: as §1

As to GGAACGAGGGCAAAGTTGAGAGCATCTGTCGACG, the PBM binding z-score in [1] was 1.68; in assay [2], 1.11; in assay [3] it was -0.49; in assay [4], 1.03; in assay [5], -0.383; in assay [6], 4.56. The PBM binding z-score in assay [7] stood at 8.2; in [8], 7.84; in [9], 7.2; in [10], 8.99.

As to TAGCCTAGGCCATTCAGGGGCCAGTATAGAAAGC, the PBM binding z-score was -0.487 in [1]; -0.796 in [2]; -0.549 in assay [3]; -0.624 in assay [4]; -0.52 in assay [5]; -0.185 in [6]. For the same sequence, the PBM binding z-score in [7] was 0.0353; in [8] it was -0.377; in assay [9], -0.468; in assay [10], -0.511.

As for CCGACTGGGGCAAAGGTTACCATCCTCAGTACGA, the PBM binding z-score was 1.66 in [1]; 1.25 in [2]; -0.21 in assay [3]; 1.79 in assay [4]; -0.941 in assay [5]; 5.49 in [6]. For the same sequence, the PBM binding z-score in [7] is 10.9; in assay [8], 9.37; in assay [9] it was 8.35; in assay [10] it was 10.1.

With CGTCCAAGGTCAGCAGGTCAGTAAAAGCGACGTG, the PBM binding z-score in assay [1] was 5.97; in assay [2], 4.07; in [3] it was 0.614; in assay [4], 3.22; in [5] it was -0.235; in assay [6], 4.9. The PBM binding z-score in assay [7] is 3.97; in assay [8] it was 4.43; in assay [9], 1.37; in assay [10], 2.87.

As to CCTATTAGTTGACCATAAGGGCAACCGGAGCTCG, the PBM binding z-score in assay [1] is 0.775; in [2], 0.432; in assay [3], 0.625; in assay [4] it was 0.404; in [5], 0.814; in assay [6], 0.657. Besides, the PBM binding z-score is 0.421 in assay [7], 0.473 in assay [8], -0.154 in [9] and 0.171 in assay [10].

As to TAGCCTAGGTCAGCTCGGGCCAGTATACGCTATA, the PBM binding z-score in assay [1] was 2.43; in assay [2], 1.05; in [3], -0.68; in assay [4], 0.599; in [5], -1.22; in assay [6], 1.66. The PBM binding z-score in assay [7] is 0.605; in assay [8], 0.958; in [9] it was -0.317; in assay [10], 0.418.

As to CCTGCTAGGTCATGGTTAGCTAATCTACAGTATG, the PBM binding z-score in assay [1] is 3.74; in [2], 2.32; in [3], -0.0293; in [4], 1.71; in assay [5], -0.265; in [6], 3.76. The PBM binding z-score worked out at 2.65 in assay [7], 3.06 in assay [8], 0.508 in [9] and 2.06 in assay [10].

Take AGAACGAGGGCACGCTGGGTTGATAGCAGAGTAG: the PBM binding z-score was 1.04 in assay [1]; 0.969 in [2]; -0.399 in assay [3]; 0.12 in [4]; -0.802 in [5]; 2.11 in assay [6]. Also, the PBM binding z-score turned out to be 2.01 in assay [7], 1.91 in assay [8], 0.228 in [9] and 1.15 in assay [10].

With GCTGCTAGGTCAGCTGATGGTCAGCTAAAGCTCG, the PBM binding z-score is 1.21 in [1]; 0.513 in assay [2]; -0.477 in assay [3]; 0.0658 in assay [4]; -1.13 in assay [5]; 1.58 in assay [6]. In addition, the PBM binding z-score in assay [7] is 0.146; in assay [8], 1.01; in assay [9] it was -0.292; in assay [10], 0.544.

In the case of CAAACTAGGTCAACGGTCAAAGTCGAGCCAACCA, the PBM binding z-score was found to be 5.58 in assay [1]; 4.31 in assay [2]; 2.25 in assay [3]; 3.09 in assay [4]; 0.978 in assay [5]; 6.16 in [6]. Further, the PBM binding z-score in assay [7] was found to be 11; in assay [8], 9.5; in assay [9], 8.86; in [10], 11.

For the sequence CGTCCAAGGACATAGGAGGTCAGTGAAGACAGAT, the PBM binding z-score was 1.5 in assay [1]; 1.47 in assay [2]; 1.23 in assay [3]; 1.26 in assay [4]; -0.58 in assay [5]; 2.02 in assay [6]. Besides, the PBM binding z-score in assay [7] worked out at 0.76; in [8] it was 0.564; in assay [9] it was 0.000734; in [10], 0.268.

For CCTTACGGGTCACGAGGTTTTAGCACGACGAGCG, the PBM binding z-score in assay [1] is 6.33; in [2], 4.19; in assay [3], -0.186; in assay [4], 3.4; in assay [5], -0.145; in assay [6], 5.72. Besides, the PBM binding z-score amounted to 6.51 in [7], 6.3 in assay [8], 2.95 in [9] and 4.7 in assay [10].

These data come from the supplement of paper PMC6555819.
